Test results taken from PubChem BioAssay AID1578 (Sanford-Burnham Center for Chemical Genomics, 2009).
Screen size: about 290,000 compounds; about 3,000 (1%) were called active. Rule as the data show it: active = inhibition mostly above about 36% (no sharp cut-off); inactive = mostly below about 34%. The full list was thinned out, with actives kept by preference.

Assay: NOD1 signaling inhibitors, primary screen, cell-based, luminescence, uHTS (AID 1578);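 also: HEK-293T reporter cells stimulated with the NOD1 agonist gamma-tri-DAP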
Conditions: NOD1-driven NF-kB luciferase reporter cells, at 4 µM, hits give high values

Row | Structure (SMILES) | inhibition
1 | Cc1onc(-c2ccccc2)c1C(=O)N/N=C(\N)COc1ccc(Cl)cc1 | -17.2% (inactive)
2 | COc1ccc2c(c1OC)C(=O)N(c1ncn[nH]1)C2 | -15.4% (inactive)
3 | COc1ccc(CC(=O)Nc2cccnc2)cc1 | -8.6% (inactive)
4 | O=C(CCc1nnc(CCCCc2ccccc2)o1)NCCn1cccn1 | -24.1% (inactive)
5 | O=C(CN1CCN(c2ccccc2)CC1)Nc1ccc(Oc2ccccc2)cc1 | -2.2% (inactive)
6 | CCn1c(C)nc2cc(C(=O)n3cc(C(=O)c4cc(F)ccc4O)cn3)ccc21 | 23.8% (inactive)
7 | COc1ccc(/C=N/Nc2nc(-c3cccc(S(=O)(=O)N4CCCC4)c3)cs2)cc1OC | 52.7% (inactive)
8 | CC(=O)c1sc(Nc2nc3ccc(F)cc3s2)nc1C | -20.9% (inactive)
9 | COc1cc(/C=C2\C(=O)ON=C2c2ccccc2)cc(Br)c1O | 13.8% (inactive)
10 | O=C(NCC1CC1)NC(=O)c1c(F)cccc1Cl | -15.8% (inactive)
11 | Cc1cc(-c2ccc(C(C)C)c(S(=O)(=O)NCCN3CCC(C)CC3)c2)on1 | -17.2% (inactive)
12 | CCC(Oc1ccccc1OC)C(=O)N1CC(=O)Nc2ccccc21 (configuration not stated) | 29% (inactive)
13 | Cc1cc(C)nc(NC(=O)/C=C/c2ccc(Cl)cc2Cl)c1 | -58% (inactive)
14 | O=C(/C=C\Nc1ccc2c(c1)OCO2)c1cccs1 | -64.5% (inactive)
15 | COc1ccc(CC(=O)NC2CCN(Cc3nnnn3C(C)(C)C)CC2)cc1OC | -12.7% (inactive)
16 | O=C1OCC/C1=C\c1ccc2c(c1)OCO2 | -0.1% (inactive)
17 | O=C(CSc1nc2ccccc2s1)NNC(=S)Nc1ccc(Cl)cc1 | -14.3% (inactive)
18 | CC(C)(C)n1nnnc1C(c1ccc(C(F)(F)F)cc1)N(Cc1ccc(F)cc1)Cc1ccco1 (configuration not stated) | -13.2% (inactive)
19 | Cc1nn(C)cc1-c1n[nH]c(=S)n1-c1ccc(F)cc1 | -1.9% (inactive)
20 | N#C/C(=C\N1CCN(Cc2ccc3c(c2)OCO3)CC1)c1nc2ccccc2s1 | 24.5% (inactive)
21 | COC(=O)Cc1ccc(NC(=S)NCc2ccccc2OC)cc1 | -14.6% (inactive)

Row | Structure (SMILES) | inhibition
22 | Cc1nn(C)c(Cl)c1NC(=O)OCc1ccccc1 | -9.7% (inactive)
23 | CSc1ccccc1C(=O)Nc1ccc2c(c1)CCC2 | -1% (inactive)
24 | O=C(NCCCn1ccnc1)c1ccc(Cl)c(Cl)c1 | 3.9% (inactive)
25 | CC1CCc2nc(NC(=O)CCSc3ccccc3)sc2C1 (configuration not stated) | -19.7% (inactive)
26 | COc1ccc(CN(C)C(=O)c2cnc(OC)cc2C(F)(F)F)c(OC)c1 | 1% (inactive)
27 | Cc1nc(Nc2nc(CSc3nc4ccccc4[nH]3)cc(=O)[nH]2)nc2ccccc12 | -5.7% (inactive)
28 | COc1ccc(OCc2nc(N)nc(Nc3cccc(C)c3C)n2)cc1 | -7% (inactive)
29 | CCOC(=O)C1CCCN(C(=O)COc2ccccc2F)C1 (configuration not stated) | -25.1% (inactive)
30 | CCc1ccc(NC(=O)C(=O)NCCN2CCN(Cc3ccc([N+](=O)[O-])cc3)CC2)cc1 | 12.5% (inactive)
31 | COc1cc(OC)cc(C(=O)Nc2ccc(S(=O)(=O)N3CCOCC3)cc2)c1 | -9.3% (inactive)
32 | COc1cc(Cl)ccc1OCc1cc(C(=O)N(C)Cc2cccc3cnccc23)no1 | 11.4% (inactive)
33 | CC(NC(=O)CCCc1c[nH]c2ccccc12)c1ccc(F)cc1 (configuration not stated) | 51.3% (active)
34 | CCCOC(=O)c1[nH]c2c(c1C)C(=O)CC(c1ccc(OC)c(OC)c1)C2 (configuration not stated) | -5.9% (inactive)
35 | CC(=O)Oc1ccc(N2C(=O)C3C4C=CC(CO)(O4)C3C2=O)cc1 (configuration not stated) | -9.3% (inactive)
36 | Cc1cccc(N=Nc2ccc(O)c3ncccc23)c1 | 108% (active)
37 | Cc1ccc(OCCCC(=O)NCc2ccco2)c(C)c1 | -28.1% (inactive)
38 | COc1ccc(C(=O)Nn2c(SCC(=O)NC3CCCC3)nc3ccccc3c2=O)cc1 | 12.9% (inactive)
39 | Cn1c(=O)c(C(=O)CN2CCc3ccccc32)c(N)n(Cc2ccccc2)c1=O | -8.9% (inactive)
40 | N#Cc1ccc(-n2c(-c3ccccc3)nnc2-c2ccccc2)cc1C#N | 42.1% (active)
41 | Oc1ccc(N=Nc2ccc3c(c2)OCO3)c2ccccc12 | 109% (active)
42 | CCCC1S/C(=N/N=C/c2ccc(OC)cc2)N(Cc2ccc(OC)cc2)C1=O (configuration not stated) | 12.9% (inactive)

Row | Structure (SMILES) | inhibition
43 | COc1ccc(CCNC(=O)c2ccc3c(c2)N(Cc2ccc(F)cc2)CCS3)cc1OC | -34.1% (inactive)
44 | CCOc1ccc(C(=O)Nc2cccc3ncccc23)cc1Cl | 8.8% (inactive)
45 | Cc1ccc(C(=O)Nc2sc(C)c(C)c2C(=O)c2ccccc2)cc1 | -9.8% (inactive)
46 | c1cc2[nH]snc2c2nc(C3CC3)nc12 | 63.2% (active)
47 | COCCCn1c(SCC(=O)Nc2ccc(C(C)=O)cc2)nc2ccccc2c1=O | -25.3% (inactive)
48 | CCC1(c2ccccc2)NC(=O)N(CC(=O)NCc2ccccc2OC)C1=O (configuration not stated) | 0.8% (inactive)
49 | Cc1cccc(C)c1OCCN1C(=O)NC(C)(c2ccccc2)C1=O (configuration not stated) | -8.3% (inactive)
50 | O=C(Nc1ccc(Cl)c(Cl)c1)Nc1nnc(CSc2ccccc2)s1 | 74.5% (active)
51 | Cn1c2ccccc2c(=O)c2ccc(C#CC3(O)CCCCC3)cc21 | 82% (active)
52 | CNCc1cc(Cl)cc(OC)c1OC(C)C | 44.6% (active)
53 | CN(C1CCCCC1)C(CNS(=O)(=O)c1ccc(Cl)cc1)c1ccccc1 (configuration not stated) | -15.5% (inactive)
54 | COc1ccc(-c2nsc3c(N4CCCC4)ncnc23)cc1 | 37.5% (inactive)
55 | CC(=O)C1=C(c2ccc(Br)cc2)C(=O)c2ccccc2C1=O | 98.1% (active)
56 | COc1ccc2c(C)cc(SCC(=O)Nc3cccnc3Cl)nc2c1 | -12.9% (inactive)
57 | COc1cccc(CNS(=O)(=O)c2ccc3c(c2)CC(C)N3C(=O)C2CC2)c1 (configuration not stated) | 11.6% (inactive)
58 | CCCCNC(=O)Cn1c(-c2ccc(OC)cc2)noc1=O | -2.3% (inactive)
59 | COc1ccc(CNS(=O)(=O)c2ccccc2Br)cc1 | 3.1% (inactive)
60 | CCOC(=O)c1c(/N=C/N(C)C)sc(C=O)c1-c1ccccc1 | -24.2% (inactive)
61 | O=C1C=C(NC2=CC3OC(c4ccccc4)OCC3OC2=O)CCC1 (configuration not stated) | -24.3% (inactive)
62 | COc1ccc(C(=O)NC(CC(=O)O)c2cc([N+](=O)[O-])ccc2Cl)c(SC)c1 (configuration not stated) | -14.4% (inactive)
